In the library only some 3.7% were active in any assay of this set; here they are far more common.
Nrf2 ARE act = qHTS of Nrf2 Activators; AREc32 ARE-luciferase reporter (MCF7-derived line), luminescence, 24 h; Potency, µM (highest dose often 46.1 µM), without a hit: top-dose activation, usual class: activators; 0.31% of 410,000 active; also: % of control where 0% means no effect; nearly all actives have a fitted effect of over 65% in size
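Quantitative high-throughput format: AREc32 reporter cells, 1000 per well, received compound by pin transfer and were incubated 24 hr at 37 deg C, 5% CO2, before Steady-Glo luminescence detection.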
ELG1 DNA repair = qHTS screen for small molecules that inhibit ELG1-dependent DNA repair in human embryonic kidney (HEK293T) cells expressing luciferase-tagged ELG1 | Potency, µM (titrated, usually from 46.1 µM), without a hit: at the top dose activity change, negative = inhibition, actives largely listed as inhibitors | 2.3% of 330,000 active | HEK293T ELG1-luciferase reporter, luminescence, 16 h; DNA damage induced by 5-fluorouridine; also: % is scaled to controls: 0 for no effect and ±100 for the full control effect; nearly all actives have a fitted effect of over 55% in size
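HEK293T cells expressing luciferase-tagged ELG1 (2,000/well) received 5-Fluorouridine plus compound or DMSO for 16 hr at 37 °C. Luciferase was read by ONE-Glo luminescence after 30 min at room temperature.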
A549 viability = Nrf2 qHTS screen for inhibitors: counterscreen for cytotoxicity | Potency, µM (highest dose often 46 µM), for inactives: at the top dose activity change, negative = cytotoxicity, actives largely listed as inhibitors | 0.16% of 390,000 active | AID 504648, 2011 | A549 ARE-Fluc cells, CellTiter-Fluor viability, 18-24 h; also: % is scaled to controls: 0 for no effect and ±100 for the full control effect
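Cytotoxicity counterscreen: CellTiter-Fluor fluorescence was measured in A549 ARE_Fluc cells after 18-24 h of compound exposure in a concentration series. The subsequent BugLite luminescent read reports ARE-luciferase activity.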
Nrf2 inh = Nrf2 qHTS screen for inhibitors; A549 ARE-Fluc reporter, luciferase luminescence, 18-24 h; Potency, µM (highest dose often 46 µM), for inactives: top-dose activity change, negative = inhibition, most hits filed as inhibitors; 2.1% of 360,000 active; also: % is scaled to controls: 0 for no effect and ±100 for the full control effect; nearly all actives have a fitted effect of over 60% in size
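Two sequential reads on A549 ARE_Fluc cells exposed to compound for 18-24 h: a CellTiter-Fluor fluorescence read for viability, then a luciferase luminescence read for Nrf2/ARE activity.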
The depositor's hits bear a star; ? = inconclusive; . = no result shown. Calls follow the shape of the dose curve; as a rule, active = well fitted curve in the direction sought with a large enough effect; inconclusive = small, poorly fitted or top-dose-only effect, or another doubt; inactive = no such curve, though single readings can be large; an effect the other way counts as inactive or inconclusive. Potency is read from the fitted curve at half-maximal effect.

SMILES	Nrf2 ARE act	ELG1 DNA repair	A549 viability	Nrf2 inh
CC(=O)n1cc(N(C(=O)CCl)c2ccc(C)cc2)c2ccccc21	?	23.1µM*	-10.4%	-12.0%
CCN(CC)C(=O)C1CCCN(c2ncnc3c2cnn3-c2ccc(Cl)cc2)C1 (stereo not given)	-3.6%	?	-0.6%	20.6µM*
Cc1nc2ccccc2n1/N=C/c1ccc([N+](=O)[O-])o1	0.1%	.	?	20.6µM*
CN(CC(=O)NC(=O)NCc1ccccc1)CC(=O)Nc1ccc(Cl)c(Cl)c1	0.2%	18.3µM*	-8.8%	?
COC(=O)CN1C(=O)[C@@H]2[C@H](C1=O)[C@@H]1CC(C(=O)OC)=C[C@@H](C(=O)OC)C3C1=C(C(=O)[C@@]3(C)NC(=O)c1ccccc1)[C@@H]2C (stereo not given in full)	.	.	-1.4%	2.3%
CS(=O)(=O)N1CCc2cc(-c3csc(NCC4CCCO4)n3)ccc21 (stereo not given)	7.8%	-20.1%	11.4%	?
O=C(C1CCC(CNS(=O)(=O)c2cccs2)CC1)N1CCN(c2ccc(Cl)cc2)CC1 (stereo not given)	7.1%	?	?	8.2µM*
Cn1/c(=N/NC(=O)c2ccccc2F)sc2ccccc21	1.2%	?	1.7%	?
CC(C)Oc1cccc(C2CC(=O)Nc3cc4c(cc32)OCO4)c1 (stereo not given)	1.1%	.	-19.0%	16.4µM*
COC(=O)c1c(NC(=O)C2COc3ccccc3O2)sc2c1CCN(C(=O)OC)C2 (stereo not given)	-0.3%	.	.	.
CCCCCn1ccc(=O)c2c(C(F)(F)F)nccc21	-0.7%	5.8µM*	-9.7%	?
CC1(CC(=O)Nc2ccccc2)NC(=S)N(c2ccccc2)N1 (stereo not given)	0.5%	?	-2.2%	25.3%
O=C(Nc1cccc2cccnc12)c1ccc(F)cc1	12.6µM*	.	1.2%	?
CCc1cccc(NC(=O)C2CCN(S(=O)(=O)c3cccs3)CC2)c1	0.2%	?	0.3%	-17.0%
Cc1ccc(S(=O)(=O)Cc2ccc(C(=O)N3CCN(c4ccc(F)cc4)CC3)o2)cc1	-2.3%	23.1µM*	-1.7%	7.5%
Cc1cc(S(=O)(=O)Nc2ccc(C(=O)O)cc2)c(C)c(S(=O)(=O)c2ccc(Cl)cc2)c1	0.8%	.	-0.4%	?
CCn1ncc2c(OCc3ccc(C#N)cc3)cc(C)nc21	0.0%	25.9µM*	-13.7%	?
CC1=C(C(=O)N(C)C)CC(CC(=O)NCCCCc2ccccc2)C(=O)N1CCCN1CCCC1=O (stereo not given)	-1.0%	.	.	.
COc1ccc(CCNC(=S)N2CCN(S(=O)(=O)c3ccccc3F)CC2)cc1	-0.5%	?	-5.3%	-24.9%
CCCN1CCN(C(=S)Nc2ccccc2C(F)(F)F)CC1	2.0%	?	-1.8%	16.4µM*
Cc1c2cnn(CC(=O)NCCc3ccccc3)c(=O)c2c(C)n1Cc1ccccc1Cl	-0.1%	.	-6.5%	?
Cc1ccc(-c2cc(-c3ccccc3)c3c(N)c(S(C)(=O)=O)sc3n2)cc1	2.3%	-15.9%	11.3%	13µM*
CCOCCCNc1nc(C(F)(F)F)nc2c1nnn2Cc1ccccc1Cl	5.7%	18.3µM*	-8.1%	?
O=C(NCc1ccccc1)c1nc(-c2ccc(Cl)cc2)n2c1CCCCC2	0.3%	.	-20.2%	-113.7%
CCOC(=O)C1CCN(C(=O)c2nn(-c3ccc(C)cc3)c(=O)c3c2c2ccccc2n3C)CC1	0.8%	.	-0.1%	10.6%
SMILES	Nrf2 ARE act	ELG1 DNA repair	A549 viability	Nrf2 inh
Cc1ccc(C(=O)CSc2nnc(CNc3ccc(C)cc3C)n2Cc2ccco2)cc1	-0.4%	-25.0%	?	23.1µM*
O=C(NCC(c1ccco1)N1CCCCC1)c1ccc(COc2ccc(Cl)cc2)cc1 (stereo not given)	8.4%	.	?	?
COCCCNc1nc2c(c(=O)n(C)c(=O)n2C)n1Cc1cccc(OC)c1	0.0%	14.6µM*	-7.7%	.
COc1ccc(Cc2nnc(SCc3ccc([N+](=O)[O-])cc3)o2)cc1	3.1%	23.1µM*	-3.3%	?
CCN(CC(=O)Nc1ccccc1OC)C(=O)c1ccc(N(C)S(=O)(=O)c2ccc(C)cc2)cc1	-0.6%	16.4µM*	-5.5%	?
COc1ccc(-c2c3c(=O)n(C)c(=O)n(C)c3c3n2-c2ccccc2NC3c2ccc(OC)cc2)cc1 (stereo not given)	0.9%	.	5.0%	12.5%
NC(=O)c1c(NC(=O)C(=O)N2CCOCC2)sc2c1CCCC2	-0.3%	13.1%	9.1%	9.8%
O=C1CC(c2cccc([N+](=O)[O-])c2)c2cc3c(cc2N1)CCC3 (stereo not given)	0.4%	16.4µM*	?	14.6µM*
CC1CCCN(S(=O)(=O)c2ccc(S(=O)(=O)NC(C)c3cccs3)cc2)C1 (stereo not given)	2.4%	?	?	23.1µM*
Cc1noc(C)c1S(=O)(=O)Nc1ccc(C(=O)Nc2ccc(C(C)C)cc2)cc1	0.4%	.	1.9%	-21.2%
Cc1ccc(-n2c(SCc3nc(-c4ccc(Cl)cc4)no3)nnc2-c2ccncc2)cc1	4.9%	.	-24.2%	23.1µM*
C=CCNc1nc(C(F)(F)F)nc2c1nnn2Cc1ccccc1Cl	-0.1%	16.8%	13.4%	9.6%
O=S1(=O)N=C(Sc2ccc3c(c2)OCCO3)c2ccccc21	.	.	-0.4%	-29.9%
COc1ccc(-c2[nH]c(-c3ccccc3)nc2SCC(=O)NCc2ccco2)cc1OC	-0.7%	?	2.9%	2.6%
CCOC(=O)C(=CNc1ccc2c(c1)nnn2-c1ccc(Cl)cc1)C(=O)OCC	4.1%	6.8%	?	29.1µM*
CCOC(=O)N1CCN(Cc2ccccc2Cl)CC1	-0.1%	.	-4.4%	?
COc1cc(NC(=O)CN2c3cccc4cccc(c34)S2(=O)=O)cc(OC)c1OC	3.1%	-26.1%	-11.8%	23.1µM*
O=C(Nc1ccccc1C(F)(F)F)N1CCC2(CC1)Oc1ccccc1C(=O)N2Cc1ccccc1F	-0.6%	.	2.5%	18.1%
O=C(CCS(=O)(=O)c1cc2c(cc1Cl)NC(=O)CO2)NCCc1ccc(Cl)cc1	-0.3%	.	13.7%	?
COc1ccc(NC(=O)N2CCOc3ccc(Cl)cc32)cc1	5.2%	.	6.1%	-13.4%
O=C(c1ccc(Cn2c(=O)[nH]c3ccccc3c2=O)cc1)N1CCN(c2ccc(Cl)cc2)CC1	-0.4%	23.1µM*	?	?
O=C(Nc1ccccc1)c1ccc(N2CCN(c3ccccn3)CC2)c(S(=O)(=O)N2CCOCC2)c1	-0.6%	?	2.9%	-15.6%
C=CCOC(=O)C1=C(C)NC(SCC)=C(C#N)C1c1ccc(Cl)cc1 (stereo not given)	-0.5%	?	?	20.6µM*
S=C(Nc1ccccc1Cl)N(Cc1ccccc1)Cc1ccccn1	-0.1%	?	-10.2%	20.6µM*
Cc1nn(C2CCS(=O)(=O)C2)c2nc(C3CC3)cc(C(=O)Nc3cccc(C#N)c3)c12 (stereo not given)	0.4%	-19.2%	-10.5%	-7.5%
